Results reported in paper PMC7862700, “An all-to-all approach to the identification of sequence-specific readers for epigenetic DNA modifications on cytosine”.

Key:
Test in all cases: DAPPL (digital affinity profiling via proximity ligation, sequencing); 10 mM Tris-HCl pH 7.5, 50 mM NaCl, 1 mM DTT, 4% glycerol, room temperature, 30 min; GST-TFs on glutathione beads, 16-mer random dsDNA library, 0.1% formaldehyde crosslink after washing; high values mean tight binding
Conditions in all cases: protein: recombinant; tags: N-terminal GST; dsDNA, one strand shown
FLI1 = molecular target: T1, FLI1 (Homo sapiens, UniProt Q01543 1-452)
T1 sequence: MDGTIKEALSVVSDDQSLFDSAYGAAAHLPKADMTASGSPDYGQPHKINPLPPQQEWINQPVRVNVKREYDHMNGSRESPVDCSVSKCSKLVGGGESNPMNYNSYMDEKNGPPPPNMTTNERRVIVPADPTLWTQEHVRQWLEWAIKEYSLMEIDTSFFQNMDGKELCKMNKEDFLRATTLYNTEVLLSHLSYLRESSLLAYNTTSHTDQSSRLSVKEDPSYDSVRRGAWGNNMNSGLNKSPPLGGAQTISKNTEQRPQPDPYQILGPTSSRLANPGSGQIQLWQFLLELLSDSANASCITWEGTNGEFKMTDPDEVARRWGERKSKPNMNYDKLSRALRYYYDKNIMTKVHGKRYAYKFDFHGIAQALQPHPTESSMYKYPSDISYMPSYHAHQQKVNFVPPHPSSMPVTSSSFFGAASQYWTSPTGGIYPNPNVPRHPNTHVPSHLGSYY
Procedure, shortened: (§1)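 The binding signal reported is, for every hexamer, its read frequency for a factor over its read frequency for the tag-only sample. Reads came from pools of yeast-expressed, GST-fused human transcription factors on glutathione beads, barcoded with DNA and mixed with that sample, which were incubated with 200 nmole of a random double-stranded 16-mer DNA library in Tris/NaCl/DTT/glycerol buffer at room temperature for 30 min. After washing, the pools were crosslinked with 0.1% formaldehyde, proximity-ligated with BsaI/T4 ligase for 1 h at 37 °C, PCR-amplified and sequenced on an Illumina NextSeq500.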

ELK1 = molecular target: T2, ELK1 (Homo sapiens, UniProt P19419 1-428)
T2 sequence: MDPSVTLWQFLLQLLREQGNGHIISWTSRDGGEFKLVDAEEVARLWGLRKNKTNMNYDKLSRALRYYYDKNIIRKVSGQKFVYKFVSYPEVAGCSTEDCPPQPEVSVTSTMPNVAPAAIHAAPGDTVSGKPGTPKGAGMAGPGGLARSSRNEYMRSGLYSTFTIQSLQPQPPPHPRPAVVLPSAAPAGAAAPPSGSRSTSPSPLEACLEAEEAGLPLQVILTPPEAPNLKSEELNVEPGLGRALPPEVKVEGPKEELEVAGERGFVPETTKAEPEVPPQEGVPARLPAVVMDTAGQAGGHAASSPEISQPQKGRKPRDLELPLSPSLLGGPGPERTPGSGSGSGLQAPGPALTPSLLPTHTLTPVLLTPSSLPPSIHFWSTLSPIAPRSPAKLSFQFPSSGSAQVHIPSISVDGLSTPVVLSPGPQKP
Procedure, shortened: as §1

GABPA = molecular target: T3, GABPA (Homo sapiens, UniProt Q06546 1-454)
T3 sequence: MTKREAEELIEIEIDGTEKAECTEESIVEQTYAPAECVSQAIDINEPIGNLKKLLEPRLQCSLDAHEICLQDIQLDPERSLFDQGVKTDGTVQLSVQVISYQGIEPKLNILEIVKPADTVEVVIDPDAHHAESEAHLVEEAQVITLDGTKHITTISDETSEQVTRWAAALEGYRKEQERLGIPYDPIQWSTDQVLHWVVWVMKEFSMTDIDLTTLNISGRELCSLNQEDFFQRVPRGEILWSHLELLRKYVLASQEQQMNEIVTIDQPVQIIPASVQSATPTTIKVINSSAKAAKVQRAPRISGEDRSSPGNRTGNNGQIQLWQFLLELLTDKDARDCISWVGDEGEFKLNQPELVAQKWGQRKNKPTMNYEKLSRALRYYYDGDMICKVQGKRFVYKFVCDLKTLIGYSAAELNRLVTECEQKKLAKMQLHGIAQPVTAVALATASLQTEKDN
Procedure, shortened: as §1

ERG = molecular target: T4, ERG (Homo sapiens, UniProt P11308 1-479)
T4 sequence: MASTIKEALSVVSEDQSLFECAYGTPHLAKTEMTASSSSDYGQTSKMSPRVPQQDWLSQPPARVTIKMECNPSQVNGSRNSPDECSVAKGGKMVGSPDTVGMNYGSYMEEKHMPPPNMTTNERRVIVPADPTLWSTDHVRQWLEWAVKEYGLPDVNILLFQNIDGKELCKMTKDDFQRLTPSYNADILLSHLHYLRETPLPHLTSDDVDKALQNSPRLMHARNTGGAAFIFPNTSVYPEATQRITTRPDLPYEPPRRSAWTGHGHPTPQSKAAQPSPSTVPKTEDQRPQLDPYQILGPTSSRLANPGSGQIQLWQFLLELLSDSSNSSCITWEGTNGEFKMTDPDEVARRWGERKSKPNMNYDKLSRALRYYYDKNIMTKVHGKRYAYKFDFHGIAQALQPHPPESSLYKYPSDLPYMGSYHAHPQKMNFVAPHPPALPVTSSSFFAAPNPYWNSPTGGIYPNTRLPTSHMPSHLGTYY
Procedure, shortened: as §1

ELF1 = ELF1 (Homo sapiens, UniProt P32519 1-619)
Sequence of ELF1 (P32519 whole entry): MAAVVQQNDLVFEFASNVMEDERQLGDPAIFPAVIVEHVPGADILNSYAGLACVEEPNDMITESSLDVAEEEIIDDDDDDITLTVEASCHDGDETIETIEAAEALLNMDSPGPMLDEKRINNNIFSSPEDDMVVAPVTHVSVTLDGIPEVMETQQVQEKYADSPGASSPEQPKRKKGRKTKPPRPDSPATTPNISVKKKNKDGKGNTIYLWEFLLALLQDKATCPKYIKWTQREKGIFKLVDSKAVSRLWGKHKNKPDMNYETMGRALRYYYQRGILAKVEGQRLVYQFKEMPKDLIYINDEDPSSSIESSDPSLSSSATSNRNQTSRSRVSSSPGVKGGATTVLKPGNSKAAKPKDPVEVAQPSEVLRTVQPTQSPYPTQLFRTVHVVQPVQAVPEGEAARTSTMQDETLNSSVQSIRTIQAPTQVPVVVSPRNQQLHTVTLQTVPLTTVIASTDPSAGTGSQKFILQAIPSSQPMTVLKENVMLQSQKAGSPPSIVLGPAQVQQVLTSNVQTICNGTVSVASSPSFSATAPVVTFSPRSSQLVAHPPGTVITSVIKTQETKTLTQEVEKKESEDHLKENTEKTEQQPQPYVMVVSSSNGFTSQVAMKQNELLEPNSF
Procedure, shortened: as §1

EHF = molecular target: T5, EHF (Homo sapiens, UniProt Q9NZC4 1-300)
T5 sequence: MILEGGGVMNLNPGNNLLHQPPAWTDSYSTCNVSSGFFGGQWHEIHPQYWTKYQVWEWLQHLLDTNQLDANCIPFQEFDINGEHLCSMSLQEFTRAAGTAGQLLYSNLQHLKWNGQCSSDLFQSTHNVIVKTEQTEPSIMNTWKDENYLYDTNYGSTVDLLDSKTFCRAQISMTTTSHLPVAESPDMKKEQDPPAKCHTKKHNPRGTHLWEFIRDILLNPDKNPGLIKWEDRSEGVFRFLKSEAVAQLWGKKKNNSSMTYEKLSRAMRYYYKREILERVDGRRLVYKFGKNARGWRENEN
Procedure, shortened: as §1

SPI1 = SPI1 (Homo sapiens, UniProt P17947 1-270)
Procedure, shortened: as §1

SPIB = SPIB (Homo sapiens, UniProt Q01892 1-262)
Sequence of SPIB (Q01892 whole entry): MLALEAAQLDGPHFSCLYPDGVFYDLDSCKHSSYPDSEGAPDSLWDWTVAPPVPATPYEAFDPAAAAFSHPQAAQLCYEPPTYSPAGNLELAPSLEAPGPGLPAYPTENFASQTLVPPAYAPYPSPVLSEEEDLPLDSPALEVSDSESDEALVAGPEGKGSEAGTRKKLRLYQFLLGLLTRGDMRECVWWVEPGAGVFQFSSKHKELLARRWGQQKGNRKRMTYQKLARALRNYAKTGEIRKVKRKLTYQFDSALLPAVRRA
Procedure, shortened: as §1

ELK3 = molecular target: T6, ELK3 (Homo sapiens, UniProt P41970 1-407)
T6 sequence: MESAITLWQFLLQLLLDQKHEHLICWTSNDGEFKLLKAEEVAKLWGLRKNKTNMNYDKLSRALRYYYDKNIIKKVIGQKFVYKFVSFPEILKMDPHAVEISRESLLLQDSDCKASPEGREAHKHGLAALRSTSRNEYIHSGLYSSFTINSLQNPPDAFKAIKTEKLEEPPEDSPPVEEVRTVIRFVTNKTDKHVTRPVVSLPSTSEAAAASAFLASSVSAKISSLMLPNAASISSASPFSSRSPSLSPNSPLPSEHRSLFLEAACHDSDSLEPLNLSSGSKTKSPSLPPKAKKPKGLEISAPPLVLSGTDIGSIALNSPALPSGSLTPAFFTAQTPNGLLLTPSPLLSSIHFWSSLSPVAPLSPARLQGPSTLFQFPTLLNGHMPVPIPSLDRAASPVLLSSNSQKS
Procedure, shortened: as §1

Sequence	binding signal (FLI1)	binding signal (ELK1)	binding signal (GABPA)	binding signal (ERG)	binding signal (ELF1)	binding signal (EHF)	binding signal (SPI1)	binding signal (SPIB)	binding signal (ELK3)
GCACTC	1.29 fold enrichment (6-mer frequency, TF over GST control)	1.5 fold enrichment (6-mer frequency, TF over GST control)	1.32 fold enrichment (6-mer frequency, TF over GST control)	1.31 fold enrichment (6-mer frequency, TF over GST control)	1.33 fold enrichment (6-mer frequency, TF over GST control)	1.37 fold enrichment (6-mer frequency, TF over GST control)	1.35 fold enrichment (6-mer frequency, TF over GST control)	1.35 fold enrichment (6-mer frequency, TF over GST control)	1.28 fold enrichment (6-mer frequency, TF over GST control)
ACATCA	1.11 fold enrichment (6-mer frequency, TF over GST control)	1.12 fold enrichment (6-mer frequency, TF over GST control)	1.09 fold enrichment (6-mer frequency, TF over GST control)	1.14 fold enrichment (6-mer frequency, TF over GST control)	1.16 fold enrichment (6-mer frequency, TF over GST control)	1.23 fold enrichment (6-mer frequency, TF over GST control)	1.13 fold enrichment (6-mer frequency, TF over GST control)	1.07 fold enrichment (6-mer frequency, TF over GST control)	1.11 fold enrichment (6-mer frequency, TF over GST control)
CGCTGC	1.12 fold enrichment (6-mer frequency, TF over GST control)	1.04 fold enrichment (6-mer frequency, TF over GST control)	1.25 fold enrichment (6-mer frequency, TF over GST control)	1.22 fold enrichment (6-mer frequency, TF over GST control)	1.14 fold enrichment (6-mer frequency, TF over GST control)	1.28 fold enrichment (6-mer frequency, TF over GST control)	1.07 fold enrichment (6-mer frequency, TF over GST control)	1.22 fold enrichment (6-mer frequency, TF over GST control)	1.16 fold enrichment (6-mer frequency, TF over GST control)
TTAGAA	1 fold enrichment (6-mer frequency, TF over GST control)	1.02 fold enrichment (6-mer frequency, TF over GST control)	1.01 fold enrichment (6-mer frequency, TF over GST control)	1.05 fold enrichment (6-mer frequency, TF over GST control)	1.14 fold enrichment (6-mer frequency, TF over GST control)	1.14 fold enrichment (6-mer frequency, TF over GST control)	1.13 fold enrichment (6-mer frequency, TF over GST control)	1.03 fold enrichment (6-mer frequency, TF over GST control)	1.06 fold enrichment (6-mer frequency, TF over GST control)
GTAACT	1.31 fold enrichment (6-mer frequency, TF over GST control)	1.25 fold enrichment (6-mer frequency, TF over GST control)	1.22 fold enrichment (6-mer frequency, TF over GST control)	1.25 fold enrichment (6-mer frequency, TF over GST control)	1.22 fold enrichment (6-mer frequency, TF over GST control)	1.21 fold enrichment (6-mer frequency, TF over GST control)	1.35 fold enrichment (6-mer frequency, TF over GST control)	1.28 fold enrichment (6-mer frequency, TF over GST control)	1.11 fold enrichment (6-mer frequency, TF over GST control)
TTTACG	1.39 fold enrichment (6-mer frequency, TF over GST control)	1.28 fold enrichment (6-mer frequency, TF over GST control)	1.34 fold enrichment (6-mer frequency, TF over GST control)	1.26 fold enrichment (6-mer frequency, TF over GST control)	1.26 fold enrichment (6-mer frequency, TF over GST control)	1.3 fold enrichment (6-mer frequency, TF over GST control)	1.33 fold enrichment (6-mer frequency, TF over GST control)	1.23 fold enrichment (6-mer frequency, TF over GST control)	1.27 fold enrichment (6-mer frequency, TF over GST control)
GATATG	1.15 fold enrichment (6-mer frequency, TF over GST control)	1.06 fold enrichment (6-mer frequency, TF over GST control)	1.07 fold enrichment (6-mer frequency, TF over GST control)	1.11 fold enrichment (6-mer frequency, TF over GST control)	1.03 fold enrichment (6-mer frequency, TF over GST control)	1.12 fold enrichment (6-mer frequency, TF over GST control)	1.06 fold enrichment (6-mer frequency, TF over GST control)	–	1.04 fold enrichment (6-mer frequency, TF over GST control)
